Laboratory results as given in PubChem BioAssay AID1159580 (chemical genetic matrix, 2015).
“And” between values parts separate entries of the source, which are not always exact repeats. Identical values can stand only once. Out of some 5,500 compounds screened, about 2,000 (36%) were called active. Not shown: some 18% with an inconclusive outcome. Rule as the data show it: active = normalized growth mostly below about 0.91 (no sharp cut-off); inconclusive = no clear call, values can overlap the other calls; inactive = mostly above about 0.92. This is one part of the list.

Test: chemical genetic growth profiling, strain panel (AID 1159580);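 also: tested at 20 µM; growth read once vehicle control cultures reached saturation at 30 °C; 1 = growth at the plate median or of vehicle wells; lower values mean less growth of the strain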
Settings: S. cerevisiae deletion strains, growth OD

Measured: normalized growth

CC12CC3CC(C)(C1)CC(N)(C3)C2
inactive: locus YAL013W, strain DEP1, stronger effect = lower value 1 and 0.983 | locus YAL021C, strain ccr4, stronger effect = lower value 1 | locus YAL026C, strain drs2, stronger effect = lower value 0.99 | locus YAL030W, strain snc1, stronger effect = lower value 0.976 | locus YAL040C, strain CLN3, stronger effect = lower value 1.06 | locus YBL061C, strain skt5, stronger effect = lower value 0.977 | locus YBR009C, strain hhf1, stronger effect = lower value 0.993 | locus YBR021W, strain FUR4, stronger effect = lower value 1.02 | locus YBR023C, strain chs3, stronger effect = lower value 0.985 | locus YBR171W, strain sec66, stronger effect = lower value 0.98 | locus YBR229C, strain ROT2, stronger effect = lower value 0.997 | locus YBR231C, strain swc5, stronger effect = lower value 0.963 | locus YBR279W, strain paf1, stronger effect = lower value 0.981 | locus YCL011C, strain gbp2, stronger effect = lower value 1.01 | locus YCL016C, strain dcc1, stronger effect = lower value 1.01 | locus YCL029C, strain bik1, stronger effect = lower value 1.02 | locus YCL061C, strain MRC1 (second series), stronger effect = lower value 0.994 | locus YCL061C, strain MRC1, stronger effect = lower value 0.989 | locus YCL069W, strain vba3, stronger effect = lower value 0.992 | locus YCR088W, strain abp1, stronger effect = lower value 0.982 | locus YDL005C, strain med2, stronger effect = lower value 0.988 | locus YDL035C, strain GPR1, stronger effect = lower value 0.999 | locus YDL040C, strain nat1, stronger effect = lower value 0.986 | locus YDL074C, strain BRE1, stronger effect = lower value 1.03 | locus YDL101C, strain DUN1, stronger effect = lower value 1.02 | locus YDL134C, strain PPH21, stronger effect = lower value 1 | locus YDL185W, strain tfp1, stronger effect = lower value 1.01 | locus YDL192W, strain arf1, stronger effect = lower value 1.01 | locus YDR001C, strain nth1, stronger effect = lower value 0.999 | locus YDR069C, strain doa4, stronger effect = lower value 0.983 | locus YDR101C, strain arx1, stronger effect = lower value 1.01 | locus YDR137W, strain rgp1, stronger effect = lower value 1.01 | locus YDR150W, strain NUM1, stronger effect = lower value 0.996 and 1 | locus YDR159W, strain sac3, stronger effect = lower value 0.962 | locus YDR162C, strain NBP2, stronger effect = lower value 1.01 | locus YDR195W, strain ref2 0.94 | locus YDR297W, strain sur2, stronger effect = lower value 0.988 | locus YDR318W, strain mcm21, stronger effect = lower value 1.02 | locus YDR334W, strain swr1, stronger effect = lower value 1.01 | locus YDR335W, strain msn5, stronger effect = lower value 0.986 | locus YDR363W, strain ESC2, stronger effect = lower value 0.959 | locus YDR388W, stronger effect = lower value 1.01 | locus YDR392W, strain spt3, stronger effect = lower value 0.993 | locus YDR502C, strain sam2, stronger effect = lower value 1.01 | locus YEL003W, strain gim4, stronger effect = lower value 0.986 | locus YEL037C, strain rad23, stronger effect = lower value 0.981 | locus YEL061C, strain CIN8 (second series), stronger effect = lower value 0.971 | locus YEL061C, strain CIN8, stronger effect = lower value 1 | locus YER002W, strain NOP16, stronger effect = lower value 1.02 | locus YER015W, strain faa2, stronger effect = lower value 0.998 | locus YER016W, strain bim1, stronger effect = lower value 0.979 | locus YER110C, stronger effect = lower value 1 | locus YER111C, strain swi4, stronger effect = lower value 0.983 | locus YER155C, strain BEM2 (second series), stronger effect = lower value 0.989 | locus YER155C, strain BEM2, stronger effect = lower value 1.01 | locus YER167W, strain BCK2, stronger effect = lower value 1.01 | locus YFR010W, strain ubp6, stronger effect = lower value 0.988 | locus YGL078C, strain dbp3, stronger effect = lower value 0.999 | locus YGL086W, strain mad1, stronger effect = lower value 0.988 | locus YGL167C, strain pmr1, stronger effect = lower value 1.01 | locus YGL173C, strain kem1, stronger effect = lower value 0.957 | locus YGL227W, strain vid30, stronger effect = lower value 0.994 | locus YGL240W, strain doc1, stronger effect = lower value 0.966 | locus YGL248W, strain PDE1, stronger effect = lower value 0.999 | locus YGL253W, strain hxk2, stronger effect = lower value 0.977 | locus YGR078C, strain PAC10, stronger effect = lower value 1.02 and 0.97 | locus YGR135W, strain pre9, stronger effect = lower value 1.01 | locus YGR229C, strain SMI1, stronger effect = lower value 1.02 | locus YGR252W, strain gcn5, stronger effect = lower value 0.968 | locus YHR013C, strain ard1, stronger effect = lower value 0.983 | locus YHR027C, strain rpn1, stronger effect = lower value 0.995 | locus YHR030C, strain SLT2, stronger effect = lower value 1.01 and 0.993 | locus YHR079C, strain IRE1 (second series), stronger effect = lower value 1.01 | locus YHR079C, strain IRE1, stronger effect = lower value 0.965 | locus YHR094C, strain hxt1, stronger effect = lower value 1.01 | locus YHR129C, strain ARP1, stronger effect = lower value 1.02 | locus YHR142W, strain chs7, stronger effect = lower value 0.963 | locus YHR200W, strain rpn10, stronger effect = lower value 1 | locus YIL066C, strain RNR3, stronger effect = lower value 1.01 | locus YIL073C, strain SPO22, stronger effect = lower value 1.09 | locus YIL125W, strain kgd1, stronger effect = lower value 1 | locus YIR030C, strain dcg1, stronger effect = lower value 1.01 | locus YJL092W, strain hpr5, stronger effect = lower value 0.983 | locus YJL095W, strain BCK1 (second series), stronger effect = lower value 0.985 | locus YJL095W, strain BCK1, stronger effect = lower value 1.04 and 1 | locus YJL115W, strain asf1, stronger effect = lower value 0.976 | locus YJL129C, strain trk1, stronger effect = lower value 0.958 | locus YJL134W, strain LCB3, stronger effect = lower value 0.999 | locus YJL154C, strain vps35, stronger effect = lower value 0.972 | locus YJL164C, strain tpk1, stronger effect = lower value 1.01 | locus YJL166W, strain qcr8, stronger effect = lower value 0.984 | locus YJL168C, strain set2, stronger effect = lower value 1 | locus YJL187C, strain SWE1 (second series), stronger effect = lower value 1.02 | locus YJL187C, strain SWE1, stronger effect = lower value 0.992 | locus YJR043C, strain POL32, stronger effect = lower value 1.01 | locus YJR066W, strain TOR1, stronger effect = lower value 0.923
